This is one part of a sample in which hits are shown more often than they occur.
KDM5B inhibitor = inhibitors of human KDM5B histone demethylase | Q9UGL1 | KDM5B demethylase, FDH-coupled NADH fluorescence (FDH is formaldehyde dehydrogenase) | Potency, µM (titrated, usually from 57.7 µM), hits mostly inhibitors | 220,000 compounds, 2.6% hits | AID 1347165; active = well fitted inhibition curve with a large enough effect; also: 0% is about no effect; nearly all actives have a fitted effect of over 70% in size
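Measured: NADH fluorescence change, 30 min, RT. System: KDM5BΔAP 200 nM final, H3K4me3 peptide, α-KG, Fe(II), ascorbate, NAD⁺ plus FDH, pH 7.5 HEPES. Compounds: titrated, 10 min pre-incubation with enzyme.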
* hit, by the source's call; i = inactive. Potency is read from the fitted curve at half-maximal effect.

SMILES	KDM5B inhibitor
COc1ccc(-c2[nH]nc3ncc(-c4cccnc4)nc23)cc1F	i
Cc1nc(-c2ccccc2)n(Cc2nc(-c3ccccc3)oc2C)c(=O)c1CCO	i
Cc1ccccc1NC(=O)c1cnc2c(c1)N(C(=O)Cc1ccc(C(C)C)cc1)CCC2	i
Cc1cc2oc(C(=O)Nc3cccc(Cl)c3)cc(=O)c2cc1C	i
CCCN1CCN(C(=O)c2cc3c(s2)CCN(C(=O)c2ccc(F)cc2)C3)CC1	i
COc1cccc(-c2nc(CN3CCCC3=O)no2)c1	i
Cc1ccn2cc(-c3ccc(NC(=O)CCCc4ccccc4)cc3)nc2n1	i
Cc1ccc(OC(C)C(=O)N2CCN(c3ccccn3)CC2)cc1 (stereo not given)	i
CC(Sc1ccc2c(c1)CCC2)C(=O)NC1CC1 (stereo not given)	i
O=C(NCC1Cn2cccc2CN1Cc1ccccc1)NC1CCCCC1 (stereo not given)	28µM*
CCNC(=O)N1CC(Oc2ccccc2-c2nc(-c3cnccn3)no2)C1	i
COc1ccc(OC2CCN(C(C)=O)CC2)c(C(=O)NC(C)c2cn(C)nc2C)c1 (stereo not given)	32µM*
O=C(c1cc(C2CC2)nc2onc(C3CCNCC3)c12)N1CCC(F)CC1	i
O=C(COc1ccccc1)N1C[C@@H]2C[C@H](C1)c1ccc(-c3cccc(C(F)(F)F)c3)c(=O)n1C2	22µM*
Cc1cnc(C2CC2)n1CC1CCN(C(=O)Cc2ccccc2)CC1	i
CCN(CC)CCNC(=O)c1ccc(Cn2c(SCc3ccccc3)nc3ccncc32)cc1	i
Cc1cccc(Cn2c(NCc3ccco3)nc3c2c(=O)[nH]c(=O)n3C)c1	i
CN(C)c1cccc(Oc2nnnn2[C@H]2CO[C@H]3[C@@H]2OC[C@@H]3NC(=O)NCc2ccccc2)c1	i
Cc1noc2c(NCc3cnccn3)cc(-c3ccccc3)nc12	i
Cc1oc2c(c1C(=O)N(C)C)CN(C(=O)CCc1ccccc1)CC2	i
Cc1ccc(CNC(=O)c2ccc3c(c2)n(Cc2ccccc2)c(=O)c2ccnn23)o1	32µM*
O=C1CCC(C(=O)N2CCc3nc(-c4cccc(F)c4)[nH]c3C2)NC(=O)N1 (stereo not given)	22µM*
Cc1ccc(C(=O)N2CCN(CCc3ccccc3)CC2)cc1C	i
O=C(c1cc(Br)ccc1Cl)N(C1CCCCC1)C1CCCCC1	i
O=C(NCc1ccc(C(=O)N2CCCCC2)cc1)c1cc(=O)[nH]c2ccccc12	i
SMILES	KDM5B inhibitor
Cc1oc(C(O)c2ccccc2F)nc1C(=O)Nc1ccccc1C(N)=O (stereo not given)	35µM*
COc1ccc(C(=O)NCCc2nnc3ccc(SCC(=O)N4CCCCC4)nn23)cc1	i
CC(C)=NNC(N)=S	i
CC1(CCCCN2CCOCC2)COc2ccc(C(=O)NCc3cccc(F)c3)cc2N1 (stereo not given)	28µM*
COc1ccc2cc(-c3[nH]ncc3CN3CCCC3c3nonc3C)ccc2c1 (stereo not given)	i
CC(C)CNc1ccc2c(n1)C(C)(C(=O)N1CCC1)CN(Cc1ccccc1)C2 (stereo not given)	28µM*
CC(C)c1ccc([S+](=O)([O-])c2nnn3c2nc(NC2CC2)c2ccccc23)cc1	i
O=c1[nH]nc2n1CCN(S(=O)(=O)c1ccc3c(c1)CCCC3)CC2	i
COc1cc2c(cc1OC)C(C[C@H]1CN(C(=O)c3cccn3C)CC[C@H]1CC(=O)O)=NCC2	32µM*
N#Cc1ccc(-c2ccc(OCCOc3ccccc3Cl)cc2)cc1	i
CCOC(=O)c1nn(Cc2ccccc2)c2c1CN(C(=O)CC1C(=O)Nc3ccc(OC)cc31)CC2 (stereo not given)	i
CCC1(CC)Cc2ccccc2C(NC(=O)NC2CCCC2)=C1C#N	i
Cc1ccc2c(=O)cc(C(=O)NCC(c3cccs3)N3CCCC3)oc2c1 (stereo not given)	i
CCCN(C)c1nccnc1OC1CCN(C(=O)c2ccc(OC)cc2)C1 (stereo not given)	i
O=C(c1cc(Cl)ccc1O)N1CCN(S(=O)(=O)c2ccccc2)CC1	i
COc1cccc(C(CC(=O)Nc2ccc(F)c(Cl)c2)n2cccc2)c1 (stereo not given)	i
O=[S+]1([O-])NC2(CCN(CC3CCOCC3)CC2)COc2ccccc21	79µM*
COc1cccc(CC(=O)N2CCCCCCNC(=O)[C@H]3CCCC[C@H]32)c1	i
O=C(Nc1ccc(-c2cccc(F)c2)cc1)C1CCCN1Cc1cnc[nH]1 (stereo not given)	i
COc1ccccc1C(=O)N1CCCn2nc(C)c(-c3ccccc3C(C)C)c21	i
CC(C)(C)c1ccc(C(=O)N[C@H]2C[C@@H]3CC[C@H]2C3)cc1	i
Cc1c(Cl)cccc1NC(=O)c1cnc(N2CCCCC2)c2ccccc12	i
CC(c1nc(-c2cccs2)no1)N(C)Cc1cccc(Cl)c1 (stereo not given)	i
Cc1nnc(-c2cc(N3CCN(c4ccccn4)CC3)ccn2)n1-c1ccccc1	i
COc1cccc(C(=O)N2CCC3(CC2)CC(Cc2ccccc2)=NO3)c1	i

Screening results: PubChem, National Center for Advancing Translational Sciences (NCATS)
